In the library only some 19% were active in any assay of this set; here they are far more common.
IL-1B inflam inh: blocks inflammasome-driven IL-1 beta release; THP-1 LPS/ATP IL-1B secretion, AlphaLISA, 16 h; active compounds read low; activity change, % at 57.5 µM; 360,000 tested, 4.7% active; AID 743279; in the data active = activity change below about -50%; inconclusive = mostly about -30% to -49%
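Secreted IL-1B measured by AlphaLISA bead assay after 16 h compound exposure of THP-1 cells; compounds (final up to 57.5 uM) added 1 h before LPS (250 ng/mL) and ATP (1.25 mM) stimulation; lower signal means less secretion.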
DT40 TDP1 CPT: growth inhibition of DT40 Tdp1-/-;hTDP1 cells with camptothecin (screen for TDP1 inhibitors); chicken DT40 Tdp1-/-;hTDP1 cells + 20 nM CPT, ATP luminescence, 48 h; Potency, µM (top dose mostly 46.2 µM), inactives show at the top dose activity change, negative = growth inhibition, most hits filed as inhibitors; 420,000 tested, 12% active; also: potency is read from the fitted curve at half-maximal effect; nearly all actives have a fitted effect of over 55% in size
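Chicken DT40 Tdp1-/- cells stably complemented with human TDP1 were seeded at 400 cells/well in medium containing 20 nM camptothecin, exposed to pin-transferred compounds, and grown at 37 °C for at least 48 hr. Viability was read as ATP luminescence.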
DT40 TDP1 no CPT: qHTS for Inhibitors of human tyrosyl-DNA phosphodiesterase 1 (TDP1): qHTS in cells in absence of CPT; 420,000 tested, 15% active; Potency, µM (highest dose often 46.2 µM), for the others: at the highest dose activity change, negative = growth inhibition, usual class: inhibitors; DT40 Tdp1-/- hTDP1 cells, no CPT, ATP luminescence, 48 h; AID 686978, 2013; also: potency is read from the fitted curve at half-maximal effect; nearly all actives have a fitted effect of over 55% in size
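Seeded 400 DT40-hTDP1 cells/well (vehicle DMSO, no 20 nM CPT); pinned compounds; ≥48 hr at 37 °C; CellTiter-Glo luminescence as viability measure.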
HT1080 IDH1KD tx: toxicity to HT-1080 IDH1 knockdown cells (counter line); HT-1080 IDH1 knockdown viability, ATP luminescence, 48 h; 360,000 tested, 2% active; Potency, µM (highest dose often 46.1 µM), for inactives: at the highest dose activity, negative = toxicity, actives largely listed as cytotoxic;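 also: potency is read from the fitted curve at half-maximal effect; 0% = DMSO wells and -100% = cell-free medium wells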
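In this qHTS, HT-1080 cells depleted of IDH1 are exposed for 48 h at 37 °C to compound titrations. Toxicity is scored from CellTiter-Glo luminescence, with DMSO as full viability and medium alone as none.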
ELG1 repair inh: blocks ELG1-dependent DNA repair in HEK293T cells. HEK293T ELG1-luciferase reporter, luminescence, 16 h; DNA damage induced by 5-fluorouridine. Potency, µM (titrated, usually from 46.1 µM), for the others: top-dose activity change, negative = inhibition, actives largely listed as inhibitors. 330,000 tested, 2.3% active. AID 504467; also: potency is read from the fitted curve at half-maximal effect; nearly all actives have a fitted effect of over 55% in size
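5-Fluorouridine DNA damage + compound/DMSO, 2,000 cells/well, 16 h, 37 °C/5% CO2. ONE-Glo, 30 min RT, luminescence. Readout = decrease in reporter signal.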
HT1080-NT tox: kills 2HG-producing HT-1080-NT fibrosarcoma cells. HT-1080-NT fibrosarcoma viability, CellTiter-Glo ATP luminescence, 48 h. Potency, µM (highest dose often 46.1 µM), without a hit: top-dose activity, negative = less viability, actives largely listed as cytotoxic. 360,000 tested, 1.6% active. AID 686970;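 also: NT is the 2HG producing partner of a matched IDH1 knockdown line; potency is read from the fitted curve at half-maximal effect; 0% = DMSO-treated cells and -100% = media-only wells without cells; nearly all actives have a fitted effect of over 55% in size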
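750 cells/well, RPMI + 5% FBS; 2 h settle, compound pin-transfer, 48 h at 37 degrees C. CellTiter-Glo 10 min RT, luminescence. Normalized to DMSO and media-only wells.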
* = called active by the depositor; ? = inconclusive; . = no result given; [ ] = another dose, or the depositor's remark. Unless noted, calls follow the shape of the dose curve; as a rule, active = well fitted curve in the direction sought with a large enough effect; inconclusive = small, poorly fitted or top-dose-only effect, or another doubt; inactive = no such curve, though single readings can be large; an effect the other way counts as inactive or inconclusive. Unless noted, % is scaled to controls: 0 for no effect and ±100 for the full control effect.

SMILES | IL-1B inflam inh | DT40 TDP1 CPT | DT40 TDP1 no CPT | HT1080 IDH1KD tx | ELG1 repair inh | HT1080-NT tox
Cc1nn(CC(=O)Nc2ccc(Br)cc2F)c(=O)c2cccn12 | -2 | -20% | 27% | 6% | 10% | 6%
O=[N+]([O-])c1ccc(Nc2nc(Cl)nc(NCCO)n2)cc1 | 36 | 7% | -14% | -2% | 0% | -4%
CN1CCN(CCOCCOc2c(Cl)cc(Cl)cc2Cl)CC1 | -8 | ? | 16µM* | -16% | . | ?
O=C(/C=C/c1ccc(F)cc1)c1ccccc1Br | ? | ? | 16µM* | ? | -24% | -18%
Cc1ccc(F)cc1NC(=O)/C=C/c1ccc(S(=O)(=O)N2CCOCC2)cc1 | -24 | ? | ? | 7% | 23µM* | 11%
CCc1ccc(NC(=O)c2ccc3c(c2)CCN3S(C)(=O)=O)cc1 | -23 | ? | 26µM* | -18% | . | -11%
N#Cc1ccc(CN2CC[C@@]3(CCCN(C(=O)c4ccco4)C3)C2)cc1 | . | 9% | -14% | . | . | .
O=S(=O)(Nc1cccc(-n2cnnn2)c1)c1ccccc1F | 1 | 4% | 0% | 2% | 16% | 2%
Cc1ccc2nc(-c3ccc(NC(=O)COc4ccccc4C(C)(C)C)cc3)sc2c1 | . | -30% | ? | . | . | .
Cc1ccccc1NC(=O)C(C)Sc1nnc(CN2CCCC2)n1Cc1ccccc1 (stereo not drawn) | -22 | ? | 16µM* | -2% | . | 0%
CCc1nc2c(OCc3ccc(Cl)cc3Cl)cccn2c1N(C=O)Cc1ccc(OC)cc1 | -67* | ? | 23µM* | 24% | . | 12%
CC(CNC(=O)CN1C(=O)NC2(CCOc3ccccc32)C1=O)c1ccccc1 (stereo not drawn) | -2 | 15µM* | ? | 9% | 3% | 0%[9.24 µM]
O=C(c1ccc2c(c1)OCO2)N(c1ccccc1)C1C=CS(=O)(=O)C1 (stereo not drawn) | 10 | -23% | ? | 10% | -4% | 6%
C=CCOc1ccccc1C(=O)/C=C1/C(=O)Nc2ccccc21 | ? | 5.8µM* | 2.9µM* | ? | 1% | ?
O=C(Nc1nnc(S(=O)(=O)N2CCCC2)s1)c1ccccc1F | -59* | -6% | ? | 1% | 21% | -2%
COc1ccccc1-c1csc(C(C)(NC(C)=O)c2ccccc2)n1 (stereo not drawn) | 0 | 16µM* | ? | 3% | . | ?
CC1(C)Cc2c(sc3c2c(=N)n(Cc2ccco2)c(=O)n3Cc2ccc(Cl)cc2)CO1 | ? | -110% | ? | -8% | 5.8µM* | -18%
CCOc1ccc(S(=O)(=O)NCCC(=O)NCC2(N3CCCCC3)CCCCC2)cc1 | 7 | -9% | -19% | -1% | 1% | -4%
COc1ccc2[nH]c(C)c(CCNC(=S)Nc3ccccc3OC)c2c1 | -13 | 18µM* | 23µM* | 14% | ? | -1%
CN(Cc1ccccc1)S(=O)(=O)c1ccc(OCC(=O)Nc2cccc([N+](=O)[O-])c2)cc1 | 0 | -1% | -18% | -4% | 1% | -7%
CC1=C(C(=O)Nc2ccccc2)C(c2ccncc2)n2nnnc2N1 (stereo not drawn) | -24 | -13% | ? | -11% | 20% | -12%
COc1ccc(NC(=O)CCc2nnc3ccc(N4CCC(C)CC4)nn23)cc1OC | -5 | -3% | ? | 0% | -17% | 0%
CC1=C(C(=O)Nc2cccnc2)C(c2ccccc2Cl)n2nc(-c3ccccc3)nc2N1 (stereo not drawn) | . | ? | -22% | . | . | .
CC(=O)c1ccc(NC(=O)CN2C(=O)CCc3cc(S(=O)(=O)N4CCC(C)CC4)ccc32)cc1 | . | -25% | -4% | . | . | .
COc1ccc(C(=O)/C=C/Nc2ccccn2)c(OC)c1 | -63* | -16% | ? | ? | ? | -16%
SMILES | IL-1B inflam inh | DT40 TDP1 CPT | DT40 TDP1 no CPT | HT1080 IDH1KD tx | ELG1 repair inh | HT1080-NT tox
O=C(NC1CCCCC1)C(c1cccs1)N(CCCN1CCOCC1)C(=O)c1ccc(-c2ccccc2)[nH]1 (stereo not drawn) | 0 | ? | 15µM* | ? | ? | ?
Cc1ccc2cc(CN(Cc3ccco3)C(=O)NC3CCCCC3)c(=O)[nH]c2c1C | ? | 16µM* | 29µM* | -22% | 7.3µM* | -27%
C=CCOc1c(Br)cc(/C=N/NC(=O)Cc2ccc(C(F)(F)F)cc2[N+](=O)[O-])cc1OC | 29 | 12µM* | 13µM* | -7% | ? | -19%
N#Cc1ccc(/C=N/NC(=O)c2cc(-c3cccs3)nc3ccccc23)cc1 | 7 | 9.2µM* | 21µM* | 10µM* | -20% | ?
COc1ccc(C(=O)C(OC(=O)c2ccccc2)c2ccccc2)cc1 (stereo not drawn) | 0 | -16% | ? | 4% | ? | 8%
O=C(O)CSCc1cnn(-c2ccccc2)c1-n1cccc1 | 8 | -3% | 0% | -3% | ? | -1%
COc1ccccc1C(=O)NCc1nnnn1-c1ccc(C)c(C)c1 | . | 5% | -10% | . | . | .
O=C(CNC(=O)c1cc(-c2ccccc2)nn1-c1ccccc1)Nc1ccccc1Br | 38 | ? | ? | 1% | . | -1%
CCOc1ccc(CCNC(=O)C2=C(C)C(=O)OC23CCCCC3)cc1 | . | -27% | -12% | . | . | .
CCOc1ccc(Cl)cc1-c1cc(C(=O)NC(C)C)[nH]n1 | 19 | ? | ? | -6% | . | 5%
C[C@@]12C(=O)Nc3cc(F)c(F)cc3C(=O)N1[C@H]1c3ccccc3OC[C@@H]1[C@@H]2c1ccccc1 | -63* | ? | 18µM* | -25% | . | -25%
CC(CN1CCOCC1)OC(=O)c1ccccc1Br (stereo not drawn) | 8 | -1% | -29% | 1% | 23% | -1%
CN(C(=O)c1ccc2c(=O)n3c(nc2c1)CCCCC3)c1cccc(Cl)c1 | -7 | 23µM* | 23µM* | -11% | -7% | -7%
CCN(CC(=O)Nc1ccccc1C(F)(F)F)C(=O)c1ccc2[nH]c3c(c2c1)CC(C)CC3 (stereo not drawn) | -62* | ? | 18µM* | -23% | ? | -3%
Cc1coc2c(C)c3oc(=O)c(CCC(=O)NCCc4ccccc4)c(C)c3cc12 | . | 13µM* | 16µM* | . | . | .
O=c1c2c3c(sc2nnn1Cc1ccc(Br)cc1)CCCC3 | . | -21% | ? | . | . | .
Cc1oc(-c2ccccc2F)nc1CN1CCC(C(=O)NCc2ccco2)CC1 | -9 | -16% | -16% | 1% | -1% | 4%
COc1c2ccccc2nc2ccccc12 | 7 | ? | ? | -9% | -9% | -10%
CN(CC(=O)Nc1ccc(Cl)c(S(=O)(=O)N(C)C)c1)Cc1ccccc1 | -29 | ? | ? | -8% | ? | -27%

Source: PubChem BioAssay
